Screening results deposited in PubChem BioAssay by several laboratories.
The list is not random: actives were taken first. Their share in the collection is about 1.8%.
SSB-PriA inh = K. pneumoniae PriA-SSBct interaction inhibition; AlphaScreen SSBct-PriA binding, biotinylated peptide; inhibition, % at 33 µM; hit rate 0.6% among 430,000; AID 1272365; in the data active = inhibition mostly above about 37%, no sharp cut-off; inactive = mostly below about 20%
PrP 5UTR inh = inhibition of PrP 5' UTR reporter expression. cell-based PrP 5' UTR mRNA reporter, plate reader. inhibition, % (concentration not given with the values). hit rate 0.35% among 340,000; in the data active = inhibition above about 52%
PfHsp40 rescue = rescue of PfHsp40-mediated yeast toxicity. S. cerevisiae expressing PfHsp40, growth rescue, ATP luminescence. growth rescue, % at 12.5 µM. hit rate 0.68% among 340,000. AID 504582; in the data active = growth rescue above about 28%, passing the limit was not always enough;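 also: yeast W303a lacking pdr1 and pdr3 grown in galactose medium; growth measured after three days at 30 °C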
MazF activator = MazEF (E. coli) toxin RNase activation; P0AE70; FAM/BHQ RNA-DNA oligo cleavage fluorescence, 5 h; activation, % at 20 µM; hit rate 0.32% among 350,000; in the data active = activation above about 50%
Target sequence (P0AE70 whole entry, looked up): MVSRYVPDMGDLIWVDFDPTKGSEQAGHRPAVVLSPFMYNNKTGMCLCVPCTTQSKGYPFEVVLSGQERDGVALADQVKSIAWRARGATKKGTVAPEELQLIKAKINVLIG
PrPC TRFRET = inhibitors of human cell surface prion protein PrPC | TR-FRET read-out | hit rate 0.43% among 370,000 | P04156 | inhibition, % at 13.8 µM; in the data active = inhibition above about 24%
A number is an active result; i = inactive; nt = no result given; ! = not confirmed by another sample.

SMILES	SSB-PriA inh	PrP 5UTR inh	PfHsp40 rescue	MazF activator	PrPC TRFRET
CCn1nnnc1NCc1ccc(SC)cc1	i	i	39	i	i
CCCCN1C(=O)/C(=C/C=C2/CC(C)(C)CN2C)SC1=S	i	i	i	118	i
Cc1cc(NS(=O)(=O)c2ccc(C3CCCCC3)cc2)no1	i	i	510	i	i
O=C(O)COc1ccccc1C(Nc1cccnc1)c1cc(Cl)c2cccnc2c1O (stereo not given)	i	i	106	i	nt
COc1ccc2c3c(n(C(=O)OC(C)(C)C)c2c1)C1CC=C(COC(C)=O)CN1CC3 (stereo not given)	nt	nt	nt	nt	i
CC1CCCCN1C(=O)c1cccc(NC2=C(Cl)C(=O)N(Cc3ccccc3)C2=O)c1 (stereo not given)	i	i	31	i	nt
CN1c2ccccc2-c2ccccc2S1(=O)=O	i	i	i	i	i
CCCn1c(=O)c(C(=O)NCCc2ccc(OC)c(OC)c2)c(O)c2ccccc21	i	i	192	i	i
Cc1c(N)cncc1Br	i	nt	nt	nt	nt
COc1ccc(S(=O)(=O)CC(=O)Nc2nc(-c3ccccn3)cs2)cc1	88.0	nt	nt	nt	nt
COc1cccc(CNC(=O)CSc2ccc(-c3ccccn3)nn2)c1	i	i	357	i	i
COc1ccc(Oc2cc(NC(=O)c3nn(C)cc3[N+](=O)[O-])cc([N+](=O)[O-])c2)cc1	i	i	i	i	i
CN(C)CCCN(C(=O)c1cc(-c2cccs2)nc2ccccc12)c1nc2ccc(F)cc2s1	40.9	i	i	i	i
Cc1occc1C(=O)Nc1nc(-c2ccccn2)cs1	111.5	nt	nt	nt	nt
O=C(Nc1nnc(-c2ccc(F)cc2)o1)C1CCCN1S(=O)(=O)c1cccs1 (stereo not given)	i	i	i	i	i
CCC(=O)Nc1nc2c(C)ccc(Cl)c2s1	i	nt	nt	nt	nt
O=C(NCc1ccccc1)[C@@H]1CCCN1C(=O)[C@H]1CCCN1C(=O)c1cc(F)cc(F)c1	nt	nt	nt	nt	i
COC(=O)C1=C(C)NC(=S)NC1/C=C/c1ccccc1 (stereo not given)	i	i	i	i	i
O=C(c1ccccc1)c1c2c(cc3sc4ccccc4[n+]13)-c1cccc3cccc-2c13	i	i	119	i	i
COc1cc(/C=C2\SC(=S)N(NS(=O)(=O)c3ccccc3)C2=O)ccc1O	i	i	i	i	i
COc1ccc(S(=O)(=O)N=C2C=C(NS(=O)(=O)c3ccccc3)C(=O)c3ccccc32)cc1	i	nt	nt	nt	nt
NNc1nc(-c2ccccc2)c2cc(Br)ccc2n1	i	i	i	i	i
COc1ccc(S(=O)(=O)NN(C)C)cc1N(C)S(=O)(=O)c1ccc(Cl)cc1	i	i	i	i	i
Oc1c(Br)c(Br)c(Br)c(Br)c1Br	i	i	31	i	nt
CCn1c(=O)n(CC(=O)N2CCCC2)c(=O)c2ccccc21	nt	nt	nt	nt	i
SMILES	SSB-PriA inh	PrP 5UTR inh	PfHsp40 rescue	MazF activator	PrPC TRFRET
CN(C)C(=O)CSc1ncnc2scc(-c3ccccc3)c12	i	i	i	i	i
Cn1nnnc1Sc1ccc([N+](=O)[O-])cc1Cl	i	i	i	i	i
Cc1cnc(C(=O)OCC(=O)Nc2c(Cl)cc(Cl)cc2Cl)cn1	i	i	63	i	i
CNS(=O)(=O)c1ccc(NC(=O)Cc2cccs2)cc1	45!	nt	nt	nt	nt
COc1ccccc1CNS(=O)(=O)N(C)C	i	i	i	i	i
O=C(CN1C(=O)/C(=C/c2ccccc2)SC1=S)NNC(=O)c1ccccc1O	i	i	i	i	i
CC1=C(C(=O)Nc2cccnc2)C(c2cccnc2)n2nc(-c3cccs3)nc2N1 (stereo not given)	i	i	i	i	i
CCc1sc(C(=O)Nc2nc(-c3ccccn3)cs2)cc1C	i	i	441.1	i	nt
CCOc1ccc(-c2nc(C#N)c(N3CCCCCC3)o2)cc1	93	i	i	i	i
COc1ccccc1C(=O)Nc1sc2c(c1C#N)CCC2	i	i	i	80	nt
CC(=O)N1CC[n+]2c(-c3ccc(Cl)cc3Cl)csc21	i	i	i	i	i
Cc1nc2ccc(NC(=O)c3cccs3)cc2c(=O)n1Cc1ccc(Cl)cc1	i	i	31	i	i
CCCCCCSc1ccc(-c2nc3cnccn3c2NCCCC)cc1	i	i	36.6	i	i
Cc1cc(=O)[nH]c(-n2nc(C)cc2C)n1	i	i	i	i	i
Cc1ccc(NC(=O)C(=O)NCC2CCN(C3CCCC3)CC2)cc1C	i	nt	nt	nt	nt
COc1ccc(OC)c(-c2csc(N(Cc3ccco3)C(=O)c3cccs3)n2)c1	i	i	i	i	i
NC(=O)c1c(NC(=O)c2ccc([N+](=O)[O-])o2)sc2c1CCCC2	i	i	i	i	i
CC(=O)c1c(C)[nH]c(C(=O)NC2CCSc3c(F)cccc32)c1C (stereo not given)	88	nt	nt	nt	nt
CCN(CC)c1ccc(NC(=O)c2cnn(CC)c2)cc1	i	i	i	i	i
CSc1ccccc1C(=O)NCCn1ccnc1-c1ncccn1	97.0	nt	nt	nt	nt
C=CCn1c(Cc2cccs2)nnc1SCC(=O)Nc1cccc2ccccc12	nt	nt	nt	nt	i
